Source: PubChem (National Center for Advancing Translational Sciences (NCATS))
POLH inh – blocks human DNA polymerase eta activity. Potency, µM (titrated, usually from 114 µM), for inactives: top-dose activity change, negative = inhibition, hits mostly inhibitors. 390,000 tested, 1.2% active. recombinant Pol eta, fluorescent DNA replication assay; also: % is scaled to controls: 0 for no effect and ±100 for the full control effect
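Fluorescent replication assay: 50 nM final substrate added after a 15 min room-temperature compound preincubation with 10 nM enzyme. Signal taken at 0 min and again at 10 min.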
POLI inh – inhibitors of human DNA polymerase iota; Pol iota fluorescent replication assay, 10 min; Potency, µM (top dose mostly 115 µM), without a hit: at the highest dose activity, negative = inhibition, hits mostly inhibitors; Q9UNA4; 390,000 tested, 1% active
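Pol iota at 10 nM preincubated 15 min with compounds at room temperature; reaction started with fluorescent substrate, 50 nM final. Fluorescence read kinetically at 0 and 10 min; buffer-only wells as negative control.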
WRN helicase inh – inhibitors of human WRN helicase; 360,000 tested, 0.46% active; WRN helicase unwinding, fluorescent forked duplex, kinetic; Q14191; AID 651768; Potency, µM (highest dose often 114 µM), inactives show at the highest dose activity change, negative = inhibition, hits mostly inhibitors; also: % is scaled to controls: 0 for no effect and ±100 for the full control effect; nearly all actives have a fitted effect of over 55% in size
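Kinetic red-fluorescence monitoring (525/598 nm) tracks WRN helicase activity after 100 nM fluorophore-quencher forked duplex and 2 mM ATP are added to 20 nM enzyme pretreated 15 min at room temperature with compound.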
Pol beta inh – blocks human DNA polymerase beta activity; Potency, µM (doses to about 114 µM), for inactives: at the top dose activity change, negative = inhibition, most hits filed as inhibitors; 340,000 tested, 1.3% active; Pol beta primer extension/strand displacement, fluorescence kinetic; also: % is scaled to controls: 0 for no effect and ±100 for the full control effect
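Preincubation: enzyme (10 nM) with compound, 15 min, RT. Reaction: substrate added to 50 nM final. Reads: 0 and 10 min. Analysis: normalized, Hill fit.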
POLK inh – DNA polymerase kappa (human) inhibition; AID 588579; 400,000 tested, 0.53% active; purified Pol kappa, fluorescent DNA synthesis assay, 10 min; Potency, µM (doses to about 107 µM), for the others: at the top dose activity, negative = inhibition, actives largely listed as inhibitors; Q9UBT6; also: % is scaled to controls: 0 for no effect and ±100 for the full control effect
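First, compounds were pin-transferred onto 10 nM Pol kappa. After 15 min at room temperature, substrate was added to 50 nM final. Fluorescence was then measured kinetically at 0 and 10 min.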
FEN1 inhibitor – human FEN1 inhibition. P39748. Recombinant FEN1 flap cleavage, fluorescence, 15 min. Potency, µM (doses to about 114 µM), for the others: at the top dose activity change, negative = inhibition, most hits filed as inhibitors. 390,000 tested, 0.35% active; also: % is scaled to controls: 0 for no effect and ±100 for the full control effect; nearly all actives have a fitted effect of over 65% in size
Target sequence (P39748 whole entry, looked up): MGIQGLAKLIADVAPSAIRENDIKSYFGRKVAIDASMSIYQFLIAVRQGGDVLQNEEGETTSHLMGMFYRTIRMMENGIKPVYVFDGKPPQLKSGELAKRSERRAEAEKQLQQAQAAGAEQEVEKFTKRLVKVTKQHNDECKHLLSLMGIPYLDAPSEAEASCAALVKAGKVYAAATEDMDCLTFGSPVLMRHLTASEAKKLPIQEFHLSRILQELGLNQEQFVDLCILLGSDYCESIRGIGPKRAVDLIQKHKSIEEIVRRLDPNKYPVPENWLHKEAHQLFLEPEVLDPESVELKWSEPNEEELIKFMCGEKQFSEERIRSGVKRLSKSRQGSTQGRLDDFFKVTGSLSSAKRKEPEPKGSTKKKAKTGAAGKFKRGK
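With each library titrated from low to high concentration, compounds met 10 nM FEN1 for 15 min at room temperature before 50 nM substrate was added; readings at 0 and 15 min fed four-parameter Hill curve fits.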
* hit, by the source's call; ? = inconclusive; . = not tested or not shown; ! = not active in a repeat; [ ] = remark or other dose. An excerpt weighted towards active compounds, which were near 2.4% of everything screened. Calls follow the shape of the dose curve; as a rule, active = well fitted curve in the direction sought with a large enough effect; inconclusive = small, poorly fitted or top-dose-only effect, or another doubt; inactive = no such curve, though single readings can be large; an effect the other way counts as inactive or inconclusive. Potency is read from the fitted curve at half-maximal effect.

SMILES	POLH inh	POLI inh	WRN helicase inh	Pol beta inh	POLK inh	FEN1 inhibitor
CN(C)C1CSSSC1	.	.	.	.	18.2%[60.1 µM]	.
CC(C)OCCCNC(=O)c1c(N)n(CC2CCCO2)c2nc3ccccc3nc12 (centres undefined)	-13.1%	7.08µM*	-21.1%[57.1 µM]	?	-12.7%	-11.4%
NC(Cc1ccc(Oc2cc(I)c(O)c(I)c2)c(I)c1)C(=O)O (centres undefined)	.	.	.	.	7.08µM*	.
CCCC[C@@H](C)[C@@H](OC(=O)C[C@@H](CC(=O)O)C(=O)O)[C@H](C[C@@H](C)CCCCCC[C@@H](O)C[C@H](O)[C@H](C)N)OC(=O)C[C@@H](CC(=O)O)C(=O)O	.	.	.	.	-1.7%[60.1 µM]	.
CCCCn1c(N)c(C(=O)NCc2cccs2)c2nc3ccccc3nc21	-2.7%	?	-7.5%	-9.1%	-6.6%	-21.8%
COc1ccccc1-c1nn2c(=O)cc(CN3CCN(C(=O)Nc4ccc(C)cc4Cl)CC3)nc2s1	-21.3%	33.7%	.	-24.5%	-3.4%[60.1 µM]	-6.9%
CCCNC(=O)c1c(N)n(CC2CCCO2)c2nc3ccccc3nc12 (centres undefined)	-0.2%	12.1%	-13.2%	9.9%	-12.2%	?
O=C(Cn1ncc2c3ccccc3n(Cc3cccc(Cl)c3)c2c1=O)N1CCC2(CC1)OCCO2	?	?	-8.8%	17.8µM*	-18.1%	-11.2%
O=C(O)c1cc(O)c(O)c(O)c1	.	.	.	.	10µM*!	.
CC(=O)Oc1ccc2c3c1OC1[C@@H](OC(C)=O)C=C[C@H]4[C@H](C2)N(C)CC[C@]314 (some centres undefined)	.	.	.	.	2.5%[19.4 µM]	.
N.N.N.N.N.N.N.N.N.N.N.N.N.N.O.O.[Ru+4].[Ru+5].[Ru+5]	.	.	.	.	26.7µM*	.
Cc1c2cnn(CC(=O)N3CCC4(CC3)OCCO4)c(=O)c2c(C)n1Cc1cccc(Cl)c1	-4.2%	-11.7%	-4.8%	38.4%	-13.5%	-15.6%
CCCCn1c(N)c(C(=O)OCCOC)c2nc3ccccc3nc21	-2.0%	66.8%	4.2%	9.9%	-16.7%	1.6%
CCOC(=O)c1ccc(N=C(c2ccccc2)c2c(O)n(C)c(=O)n(C)c2=O)cc1	-14.0%	?	-10.0%	8.3%	-8.8%	16.7%
COc1ccc(C(=O)Nc2ccccc2C(=O)NC(C(=O)NCc2ccco2)C(C)C)cc1 (centres undefined)	8.91µM*	-16.6%	-7.7%	8.0%	-4.7%	10.0%
Cc1cc(C(C#N)c2ccc(Cl)cc2)c(Cl)cc1NC(=O)c1cc(I)cc(I)c1O (centres undefined)	50.1µM*	?	-28.3%	.	?	28.2µM*
CCCCCn1c(N)c(C(=O)NCc2cccs2)c2nc3ccccc3nc21	-12.5%	22.4µM*	-4.5%	15.1%	-0.6%	-18.5%
CN(C)C1C(=O)C(C(N)=O)C(=O)C2(O)C(=O)C3C(=O)c4c(O)cccc4C(C)(O)C3C(O)C12 (centres undefined)	.	.	.	.	2.82µM*	.
CN(C)C1C(=O)C(C(N)=O)=C(O)[C@@]2(O)C(=O)C3=C(O)c4c(O)cccc4[C@](C)(O)C3C(O)C12 (some centres undefined)	.	.	.	.	2.82µM*	.
NC(Cc1cc(O)c(O)cc1O)C(=O)O (centres undefined)	0.282µM*	0.398µM*	.	0.112µM*	0.67µM*	3.16µM*
N[C@@H](CCl)C(=O)O	1.1%[57.1 µM]	-4.3%[58.9 µM]	-2.4%	15.3%[57.1 µM]	-10.6%[60.1 µM]	-2.7%
C[Se]C[C@H](N)C(=O)O	-1.0%[57.1 µM]	1.0%[58.9 µM]	.	12.1%[57.1 µM]	-4.1%[60.1 µM]	.
CCn1c(O)c(C=Nc2ccc(N3CCOCC3)cc2)c(=O)n(CC)c1=S	71.3%	4.8%	12.5%	17.8µM*	-8.6%	-11.6%
Cc1ccc(-n2nc3c(=O)n(CC(=O)NCC(C)c4ccccc4)nc(C)c3c2C)cc1 (centres undefined)	-25.3%	31.0%	.	-1.9%	-11.0%	17.1%
Cc1cnc2c(C(=O)O)c(Cl)ccc2c1	.	.	.	.	14.5%[60.1 µM]	.
SMILES	POLH inh	POLI inh	WRN helicase inh	Pol beta inh	POLK inh	FEN1 inhibitor
COCCCn1c(N)c(C(=O)NCCC(C)C)c2nc3ccccc3nc21	-12.4%	4.47µM*	-16.3%	5.5%	-27.6%	?
CCC(=O)CCCCC[C@@H]1NC(=O)[C@H]2CCCCN2C(=O)[C@H]([C@@H](C)CC)NC(=O)[C@H](Cc2cn(OC)c3ccccc23)NC1=O	.	.	.	.	-7.8%[60.1 µM]	.
COc1ccc(Cn2c(N)c(C(=O)NCc3ccco3)c3nc4ccccc4nc32)cc1	?	?	-14.9%	56.2µM*	-16.3%	-19.2%
CC(=O)Nc1c2sscc-2n(C)c1=O	.	.	.	.	-8.3%[60.1 µM]	.
CC(C)C[C@H](NC(=O)[C@H](Cc1ccccc1)NC(=O)CNC(=O)[C@H](C)NC(=O)[C@@H](N)Cc1ccc(O)cc1)C(=O)O	.	.	.	.	7.3%[19.4 µM]	.
C[C@@H]1CC[C@H]2[C@@H](C)C(=O)O[C@@H]3OC4(C)CC[C@@H]1[C@]32OO4	.	.	.	.	-15.2%[60.1 µM]	.
CCCCCCCCCCCCCCCC[n+]1ccccc1	-18.6%	19.6%	-3.2%	.	9.2%	79.4µM*
CN(C)[C@@H]1C(=O)C(C(N)=O)=C(O)[C@@]2(O)C(=O)C3=C(O)c4c(O)cccc4[C@@](C)(O)C3C[C@@H]12 (some centres undefined)	-5.5%	?	-8.3%	.	79.4µM*	?
CCn1c(O)c(C=Nc2ccc(N3CCOCC3)c(Br)c2)c(=O)n(CC)c1=S	-12.6%	20.4%	7.5%	30.2%	-12.7%	7.7%
COC(=O)c1ccc(N=C(c2ccccc2)c2c(O)n(C)c(=O)n(C)c2=O)cc1	-0.4%	31.6µM*	2.9%	10.4%	-15.0%	1.9%
CN1C(=O)/C(=C\N2CCc3ccccc32)C(=O)NC1=S	-5.6%	?	50.1µM*	1.9%	-27.2%	-18.1%
Oc1ccccc1O	?	79.4µM*	1.1%[11.6 µM]	39.8µM*	50.1µM*	-3.6%
Oc1ccc2c(c1)[C@@]13CCCCC1[C@@H](C2)N(CC1CCC1)CC3 (some centres undefined)	.	.	.	.	7.6%[60.1 µM]	.
